Results filed as inconclusive are left out. Values without a mark were called inactive. Calls of active or inactive are those of the source. The call rests on the fitted dose curve; in most records, active means well fitted cell-killing curve with a large enough effect in the repeat runs; inconclusive means weak or mixed curves; inactive means no such curve, though single readings can be large or run the other way.
Test: qHTS assay for identifying genotoxic compounds that show differential cytotoxicity against isogenic chicken DT40 cell lines with known DNA damage response pathways - Rad54/Ku70 mutant cell line (AID 743015); further: nearly all actives have a fitted effect of over 60% in size
Conditions: DT40 Rad54/Ku70 mutant viability, CellTiter-Glo, 40 h; series mostly up to 66.8 µM; activity change, negative = cytotoxicity: at the top concentration
Description: National Center for Advancing Translational Sciences [NCATS]
NIH Chemical Genomics Center [NCGC]
U.S. Environmental Protection Agency [EPA]
National Institutes of Environmental Health Sciences [NIEHS]
National Toxicology Program [NTP]
U.S. Food and Drug Administration [FDA]
DNA repair pathways play a critical role in cellular homeostasis by repairing DNA damage induced by endogenous processes and xenobiotics. Isogenic chicken DT40 cell lines deficient in different DNA repair pathways can be used to identify genotoxic compounds and aid in characterizing the nature of the DNA damage induced. Two DNA repair-deficient cell lines with disrupted genes, Rad54/Ku70 or Rev3, were used to screen the Tox21 10K compound library. Possible genotoxicity was based on the presence of a significant increase in cytotoxicity in one or more of the DNA repair-deficient cell lines compared to that observed in the parental DNA repair-proficient cell line. CellTiter Glo viability assay (Promega, Madison, WI) was used to measure cell viability in these cells after compound treatment. This assay includes the data from the Rad54/Ku70 mutant cell line.
Tox21 Assay Protocol Summary:
300 DT40 mutant cells in 5 uL/well were dispensed into white, solid-bottom 1536-well plates using a Multidrop Combi (ThermoFisher Scientific, Waltham, MA) dispenser. After the assay plates were incubated at 37 C/5% CO2 for approximately 0.5 hour, 23 nL of compounds dissolved in DMSO, positive controls or DMSO only was transferred into the assay plate by a pintool work station (Kalypsys, San Diego, CA). The assay plates were incubated at 37 C/5% CO2 for 40 hours. After 5 uL per well of CellTiter-Glo reagent was added into each well of the assay plates, the plates were incubated for 30 min at room temperature and the luminescence intensity of the plates was measured using a ViewLux (PerkinElmer, Shelton, CT) plate reader.
On the % scale 0 is the no-effect control and ±100 the full control effect; potency means the concentration at half of the fitted maximal effect.

SMILES | activity change, negative = cytotoxicity | Potency
O=C(O)CCCCCCCCCCCBr | 9.34% | 
CN1CCCC(n2nc(Cc3ccc(Cl)cc3)c3ccccc3c2=O)CC1 (stereo not given) |  | 16.8 µM (active)
CCCCCCCC/C=C\CCCCCCCCCCCC(=O)O | -0.645% [at 95.1 µM] | 
CC(C)(O)c1ccc(CNC(=O)c2cccnc2Oc2ccc3nonc3c2)cc1 |  | 61.1 µM (active)
CC(C)=CCC1C(=O)N(c2ccccc2)N(c2ccccc2)C1=O |  | 16.8 µM (active)
Oc1c(I)cc(I)c2cccnc12 |  | 13.3 µM (active)
CC(=O)N/N=C/c1ccc([N+](=O)[O-])o1 |  | 18.8 µM (active)
O=C1c2ccccc2C(=O)C1c1ccc(Br)cc1 | 6.54% | 
CCC(C)COC(=O)CC(C)C (stereo not given) |  | 61.1 µM (active)
Nc1ccc(N=Nc2ccccc2)c(N)c1 |  | 59.8 µM (active)
CCC(OCCCOC)OC(C)=O (stereo not given) | 3.27% [at 95.1 µM] | 
CN1C(=O)c2ccccc2C1=O |  | 61.1 µM (active)
CCN(CC)CCNC(=O)COc1ccc(OC)cc1 | 4.1% | 
Cc1ccc(OC(=O)c2ccccc2O)cc1 | -2.55% | 
C=C(C)C(=O)OCCOCCOC(=O)C(=C)C | 25.4% | 
O=C1c2ccccc2C(=O)C1c1nc2ccccc2c(Br)c1O | -8.42% | 
CC(C)COCC(CN(Cc1ccccc1)c1ccccc1)N1CCCC1 (stereo not given) |  | 7.5 µM (active)
O=C(Nc1cccc2c(=O)cc(-c3nn[nH]n3)oc12)c1ccc(OCCCCc2ccccc2)cc1 | 10.6% | 
O=Cc1c2ccccc2c(Cl)c2ccccc12 | 6.17% | 
CCCCCCCC/C=C\CCCCCCCCO | -0.214% | 

SMILES | activity change, negative = cytotoxicity | Potency
CC(CO)CO | 3.86% [at 95.1 µM] | 
c1csc(SSc2cccs2)c1 |  | 10.9 µM (active)
CCn1cc(C(=O)O)c(=O)c2cc(F)c(N3CCNCC3)cc21 |  | inactive
CC(CCC(=O)O)C(=O)O (stereo not given) | -1.58% | 
O=C(O)C[C@H](NC(=O)OCc1ccccc1)C(=O)O | 1.42% | 
C[C@@H](CN(C)C)CN1c2ccccc2Sc2ccccc21 |  | 11.4 µM (active)
CCCCCCCCCCCCCCN(CCO)CCO |  | 2.43 µM (active)
C=CC(=O)OCC1CC2CC1C1CCC(COC(=O)C=C)C21 (stereo not given) |  | 19.3 µM (active)
C=CC(C)(CCC=C(C)C)OC(=O)CC(C)C (stereo not given) | -22.5% | 
O=C(/C=C/c1ccccc1)OCCc1ccccc1 | 5.42% | 
COc1cc(C(=O)NCCCCCC(=O)O)cc(OC)c1OC | 1.11% | 
CC1(C)O[C@@H]2C[C@H]3[C@@H]4C[C@H](F)C5=CC(=O)C=C[C@]5(C)[C@H]4[C@@H](O)C[C@]3(C)[C@]2(C(=O)CO)O1 | 0.136% [at 30.7 µM] | 
O=c1[nH]ncc2ccccc12 | 16.5% | 
Cc1ccc(CO)cc1 | 8.04% [at 95.1 µM] | 
CCOC(=O)OC(C)OC(=O)[C@@H]1N2C(=O)[C@@H](NC(=O)[C@H](N)c3ccccc3)[C@H]2SC1(C)C (stereo not given in full) | 3.37% [at 30.7 µM] | 
CN1C(=O)N(c2ccccc2Br)Cc2cnc(Nc3ccc4c(c3)OCC(CO)O4)nc21 (stereo not given) |  | 6.86 µM (active)
COC(=O)CCS | 0.366% | 
CCCCOc1ccc(OCCCN2CCOCC2)cc1 |  | 2.27 µM (active)
CCOC(=O)[C@H](CCc1ccccc1)N[C@@H](C)C(=O)N(CC(=O)O)C1Cc2ccccc2C1 |  | 23.7 µM (active)
C=COCC(C)C | -0.0473% [at 95.1 µM] | 

Source: PubChem BioAssay (Tox21)
